Source: PubChem BioAssay AID1159580 (chemical genetic matrix, 2015)
In all, about 5,500 compounds went through this assay and about 2,000 (36%) were called active. Not shown: some 18% with an inconclusive outcome. Some of the results follow. Unmarked numbers belong to inactive results. Rule as the data show it: active = normalized growth mostly below about 0.91 (no sharp cut-off); inconclusive = no clear call, values can overlap the other calls; inactive = mostly above about 0.92.

Assay: chemical genetic growth profiling, strain panel (AID 1159580);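 also: tested at 20 µM; growth read once vehicle control cultures reached saturation at 30 °C; 1 = growth at the plate median or of vehicle wells; lower values mean less growth of the strain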
Conditions: growth OD

## CCC/C=C/C=C/[C@@H]1C[C@@H](O)[C@@H](O)C(=O)[C@H]1C=O
S. cerevisiae deletion strains, locus YBR021W, strain FUR4, stronger effect = lower value
  normalized growth: 1.01
S. cerevisiae deletion strains, locus YBR229C, strain ROT2, stronger effect = lower value
  normalized growth: 0.992
S. cerevisiae deletion strains, locus YCL029C, strain bik1, stronger effect = lower value
  normalized growth: 0.98
S. cerevisiae deletion strains, locus YDL035C, strain GPR1, stronger effect = lower value
  normalized growth: 1
S. cerevisiae deletion strains, locus YDL074C, strain BRE1, stronger effect = lower value
  normalized growth: 1.01
S. cerevisiae deletion strains, locus YDL101C, strain DUN1, stronger effect = lower value
  normalized growth: 0.994
S. cerevisiae deletion strains, locus YDL185W, strain tfp1, stronger effect = lower value
  normalized growth: 0.0596 (active)
S. cerevisiae deletion strains, locus YDL192W, strain arf1, stronger effect = lower value
  normalized growth: 0.949
S. cerevisiae deletion strains, locus YDR101C, strain arx1, stronger effect = lower value
  normalized growth: 0.978
S. cerevisiae deletion strains, locus YDR162C, strain NBP2, stronger effect = lower value
  normalized growth: 0.982
S. cerevisiae deletion strains, locus YDR318W, strain mcm21, stronger effect = lower value
  normalized growth: 0.959
S. cerevisiae deletion strains, locus YDR388W, stronger effect = lower value
  normalized growth: 0.955
S. cerevisiae deletion strains, locus YDR502C, strain sam2, stronger effect = lower value
  normalized growth: 0.976
S. cerevisiae deletion strains, locus YEL061C, strain CIN8, stronger effect = lower value
  normalized growth: 0.984
S. cerevisiae deletion strains, locus YER110C, stronger effect = lower value
  normalized growth: 0.999
S. cerevisiae deletion strains, locus YER155C, strain BEM2, stronger effect = lower value
  normalized growth: 0.955
S. cerevisiae deletion strains, locus YER167W, strain BCK2, stronger effect = lower value
  normalized growth: 0.976
S. cerevisiae deletion strains, locus YGL078C, strain dbp3, stronger effect = lower value
  normalized growth: 0.94
S. cerevisiae deletion strains, locus YGL086W, strain mad1, stronger effect = lower value
  normalized growth: 0.976
S. cerevisiae deletion strains, locus YGL248W, strain PDE1, stronger effect = lower value
  normalized growth: 1
S. cerevisiae deletion strains, locus YGR135W, strain pre9, stronger effect = lower value
  normalized growth: 0.988
S. cerevisiae deletion strains, locus YGR252W, strain gcn5, stronger effect = lower value
  normalized growth: 1.16
S. cerevisiae deletion strains, locus YHR030C, strain SLT2, stronger effect = lower value
  normalized growth: 0.978
S. cerevisiae deletion strains, locus YHR079C, strain IRE1 (second series), stronger effect = lower value
  normalized growth: 0.981
S. cerevisiae deletion strains, locus YHR094C, strain hxt1, stronger effect = lower value
  normalized growth: 0.97
S. cerevisiae deletion strains, locus YHR129C, strain ARP1, stronger effect = lower value
  normalized growth: 0.99
S. cerevisiae deletion strains, locus YHR200W, strain rpn10, stronger effect = lower value
  normalized growth: 0.972
S. cerevisiae deletion strains, locus YIL066C, strain RNR3, stronger effect = lower value
  normalized growth: 0.971
S. cerevisiae deletion strains, locus YIL073C, strain SPO22, stronger effect = lower value
  normalized growth: 1.03
S. cerevisiae deletion strains, locus YIL125W, strain kgd1, stronger effect = lower value
  normalized growth: 0.853 (active)
S. cerevisiae deletion strains, locus YIR030C, strain dcg1, stronger effect = lower value
  normalized growth: 0.975
S. cerevisiae deletion strains, locus YJL095W, strain BCK1, stronger effect = lower value
  normalized growth: 1.03
S. cerevisiae deletion strains, locus YJL134W, strain LCB3, stronger effect = lower value
  normalized growth: 0.947
S. cerevisiae deletion strains, locus YJL168C, strain set2, stronger effect = lower value
  normalized growth: 0.973
S. cerevisiae deletion strains, locus YJL187C, strain SWE1 (second series), stronger effect = lower value
  normalized growth: 1.03
S. cerevisiae deletion strains, locus YJR043C, strain POL32, stronger effect = lower value
  normalized growth: 0.99
S. cerevisiae deletion strains, locus YJR075W, strain HOC1, stronger effect = lower value
  normalized growth: 0.977
S. cerevisiae deletion strains, locus YKL009W, strain mrt4, stronger effect = lower value
  normalized growth: 0.76 (active)
S. cerevisiae deletion strains, locus YKL068W, stronger effect = lower value
  normalized growth: 0.928 (active)
S. cerevisiae deletion strains, locus YKL085W, strain MDH1 (second series), stronger effect = lower value
  normalized growth: 0.88 (active)
S. cerevisiae deletion strains, locus YKL085W, strain MDH1, stronger effect = lower value
  normalized growth: 0.88 (active)
S. cerevisiae deletion strains, locus YKL190W, strain CNB1, stronger effect = lower value
  normalized growth: 0.964
S. cerevisiae deletion strains, locus YKR001C, strain vps1, stronger effect = lower value
  normalized growth: 0.901
S. cerevisiae deletion strains, locus YLR039C, strain RIC1, stronger effect = lower value
  normalized growth: 0.496 (active)
S. cerevisiae deletion strains, locus YLR058C, strain SHM2, stronger effect = lower value
  normalized growth: 0.99
S. cerevisiae deletion strains, locus YLR102C, strain apc9, stronger effect = lower value
  normalized growth: 0.983
S. cerevisiae deletion strains, locus YLR262C, strain YPT6, stronger effect = lower value
  normalized growth: 0.504 (active)
S. cerevisiae deletion strains, locus YLR268W, strain sec22, stronger effect = lower value
  normalized growth: 0.829 (active)
S. cerevisiae deletion strains, locus YLR330W, strain CHS5, stronger effect = lower value
  normalized growth: 0.946
S. cerevisiae deletion strains, locus YLR342W, strain FKS1 (second series), stronger effect = lower value
  normalized growth: 0.948
S. cerevisiae deletion strains, locus YLR371W, strain rom2, stronger effect = lower value
  normalized growth: 0.978
S. cerevisiae deletion strains, locus YLR418C, strain cdc73, stronger effect = lower value
  normalized growth: 0.999
S. cerevisiae deletion strains, locus YML016C, strain PPZ1, stronger effect = lower value
  normalized growth: 0.986
S. cerevisiae deletion strains, locus YML032C, strain rad52, stronger effect = lower value
  normalized growth: 0.954
S. cerevisiae deletion strains, locus YML124C, strain tub3, stronger effect = lower value
  normalized growth: 0.991
S. cerevisiae deletion strains, locus YMR078C, strain ctf18, stronger effect = lower value
  normalized growth: 0.973
S. cerevisiae deletion strains, locus YMR223W, strain ubp8, stronger effect = lower value
  normalized growth: 0.929
S. cerevisiae deletion strains, locus YMR263W, strain SAP30, stronger effect = lower value
  normalized growth: 0.992
S. cerevisiae deletion strains, locus YMR307W, strain GAS1, stronger effect = lower value
  normalized growth: 1.04
S. cerevisiae deletion strains, locus YNL067W, strain RPL9B, stronger effect = lower value
  normalized growth: 0.986
S. cerevisiae deletion strains, locus YNL153C, strain GIM3, stronger effect = lower value
  normalized growth: 1.01
S. cerevisiae deletion strains, locus YNL233W, strain BNI4, stronger effect = lower value
  normalized growth: 0.973
S. cerevisiae deletion strains, locus YNL250W, strain rad50, stronger effect = lower value
  normalized growth: 0.821 (active)
S. cerevisiae deletion strains, locus YNL271C, strain bni1, stronger effect = lower value
  normalized growth: 0.732 (active)
S. cerevisiae deletion strains, locus YNL298W, strain CLA4, stronger effect = lower value
  normalized growth: 0.901 (active)
S. cerevisiae deletion strains, locus YNL307C, strain MCK1, stronger effect = lower value
  normalized growth: 0.954
S. cerevisiae deletion strains, locus YNL322C, strain KRE1, stronger effect = lower value
  normalized growth: 0.984
S. cerevisiae deletion strains, locus YNR052C, strain pop2, stronger effect = lower value
  normalized growth: 0.907 (active)
S. cerevisiae deletion strains, locus YOL006C, strain TOP1, stronger effect = lower value
  normalized growth: 0.52 (active)
S. cerevisiae deletion strains, locus YOL012C, strain htz1
  normalized growth: 0.336
S. cerevisiae deletion strains, locus YOL147C, strain pex11, stronger effect = lower value
  normalized growth: 0.986
S. cerevisiae deletion strains, locus YOR061W, strain CKA2, stronger effect = lower value
  normalized growth: 0.986
S. cerevisiae deletion strains, locus YOR069W, strain VPS5, stronger effect = lower value
  normalized growth: 0.979
S. cerevisiae deletion strains, locus YOR136W, strain idh2, stronger effect = lower value
  normalized growth: 0.996
S. cerevisiae deletion strains, locus YOR144C, strain elg1, stronger effect = lower value
  normalized growth: 0.982
S. cerevisiae deletion strains, locus YOR184W, strain ser1, stronger effect = lower value
  normalized growth: 0.938
S. cerevisiae deletion strains, locus YOR316C, strain cot1, stronger effect = lower value
  normalized growth: 0.979
S. cerevisiae deletion strains, locus YPR119W, strain clb2, stronger effect = lower value
  normalized growth: 0.971
S. cerevisiae deletion strains, locus YPR141C, strain kar3, stronger effect = lower value
  normalized growth: 0.804 (active)
S. cerevisiae deletion strains, locus YPR163C, strain tif3, stronger effect = lower value
  normalized growth: 0.983
S. cerevisiae deletion strains, locus YPR167C, strain met16, stronger effect = lower value
  normalized growth: 0.979
S. cerevisiae deletion strains, strain wtn01, stronger effect = lower value
  normalized growth: 0.973
S. cerevisiae strains, strain wild type, stronger effect = lower value
  normalized growth: 0.971
